# Assay outcomes from PubChem BioAssay.
# Rows were chosen to be rich in hits. Some 13% of all compounds tested hit in one or more screens of this group.
# Cycloheximide cs: counter-screen hit for Shiga toxin inhibitors, cycloheximide | cell reporter, cycloheximide protein synthesis inhibition counterscreen | max response, % | hit rate 12% among 300,000 | AID 2314; in the data active = max response mostly above about 13%, no sharp cut-off; inactive = mostly below about 14%; note: read at 38.3 µM for the half of the compounds with a filed dose; 0% is about no effect
# FMDV inh: antivirals against foot and mouth disease virus; hit rate 1.2% among 410,000; AID 1159524; Potency, µM (highest dose often 57.9 µM), inactives show at the highest dose activity change, negative = inhibition, hits mostly inhibitors; FMDV antiviral cell-based qHTS; calls by dose curve; tested in HEK293T cells; note: read-out not given here; potency is the fitted concentration of half-maximal effect; % is set by controls: 0 for no effect and ±100 for the full control effect; nearly all actives have a fitted effect of over 45% in size
# MARV entry inh: Marburg virus entry inhibition; Marburg virus pseudotyped entry inhibition, cell reporter; Potency, µM (titrated, usually from 37.8 µM), for the others: at the highest dose activity change, negative = inhibition, hits mostly inhibitors; hit rate 1.8% among 300,000; AID 540276; calls by dose curve; tested in HEK293 cells; note: potency is the fitted concentration of half-maximal effect; % is set by controls: 0 for no effect and ±100 for the full control effect
# Lassa entry inh: Lassa virus entry inhibition; Lassa virus pseudotype entry inhibition, cell reporter; hit rate 1.2% among 300,000; Potency, µM (doses to about 37.9 µM), for inactives: at the top dose activity change, negative = inhibition, most hits filed as inhibitors; calls by dose curve; tested in HEK293 cells; note: potency is the fitted concentration of half-maximal effect; % is set by controls: 0 for no effect and ±100 for the full control effect; nearly all actives have a fitted effect of over 50% in size
# Shiga inhibitor: Shiga toxin inhibition | inhibition, % at 38.7 µM | hit rate 9.2% among 290,000 | Vero cells, Shiga toxin protein synthesis inhibition reporter | AID 2315; in the data active = inhibition mostly above about 28%, no sharp cut-off; inactive = mostly below about 43%; note: 0% is about no effect
# HCV inh: HCV inhibition | Huh7.5.1 HCVcc-Cre infection, luciferase reporter, 44 h | Potency, µM (series often up to 41.8 µM), inactives show top-dose activity change, negative = inhibition, most hits filed as inhibitors | hit rate 3.4% among 340,000 | AID 651820; active = well fitted inhibition curve with a large enough effect; inconclusive = small, poorly fitted or top-dose-only effect, or another doubt; inactive = no such curve, though single readings can be large or run the other way; note: potency is the fitted concentration of half-maximal effect; % is set by controls: 0 for no effect and ±100 for the full control effect
#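 Reporter virus HCVcc-Cre (~0.5 moi) infects cells exposed to compound; seeding density 1,000 cells/well with 4 h settling beforehand. Luminescence, 15 sec read, taken 44 h post-infection following a 15 min RT substrate incubation.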
# Numbers without * were called inactive; i = inactive; ? = inconclusive; / = not tested or not shown; + = active, no number; [ ] = another dose, or the depositor's remark.
SMILES,Cycloheximide cs,FMDV inh,MARV entry inh,Lassa entry inh,Shiga inhibitor,HCV inh
CCN(CC)S(=O)(=O)c1cc(NC(=O)COC(=O)CCc2nc3ccccc3s2)ccc1C,-1.1,-7.4%,6.7%,49.0%[14.3 µM],32.5,/
COc1ccc(C(=O)Nc2nc3ccccc3s2)cc1,8.0,-70.5%,/,/,22.0,?
O=C(N=c1nc2ccccn2s1)c1ccccc1,41.3*,-31.5%,?,43.9%[14.3 µM],151.6*,/
COC(=O)Cn1c(=O)c2c(nc(Br)n2Cc2ccccc2Cl)n(C)c1=O,23.5,-29.1%,5.8%,-18.1%,27.4,5.0%
c1ccc(CNc2ncnc3sc4c(c23)CCCC4)nc1,-4.0,?,-16.9%,6.9%,2.0,?
COc1ccc(-c2oc(NC(C)=O)c(C#N)c2-c2ccc(OC)cc2)cc1,-2.9,-10.7%,-1.4%,6.6%,-10.3,-16.2%
Cc1n[nH]c(C)c1S(=O)(=O)N1CCc2ccccc2C1,-5.8,8.9%,/,/,4.9,9.8%
CCN(CC(=O)Nc1ccc(NC(C)=O)cc1)C(=O)C1CCCN(C(=O)c2ccc(Cl)cc2)C1 (configuration not stated),/,1.5%,/,/,/,11.7%
Cc1ccc(Cn2nc(C)c(NC(=O)c3nn(C)cc3Cl)c2C)cc1,-2.0,-9.5%,-17.6%,-2.0%,-5.0,11.7%
CC(=O)Nc1nc(-c2ccccc2)ns1,23.3*,23.8%,?,5.0%,38.1*,-13.5%
COc1ccc(COC(=O)NN=C2C[C@@H](O)[C@@H](O)[C@@H]3[C@H]4C(=O)N(c5ccc(F)cc5F)C(=O)[C@@H]4CC[C@H]23)cc1,/,/,?,2.81µM*,/,/
O=C(Cn1cnc2ccccc2c1=O)c1ccc2ccccc2c1,56.4*,-13.1%,6.9%,22.7%,68.4*,-29.5%
COc1ccccc1-c1cc2nc(C)cc(C)n2n1,16.8,36.7%,4.8%[46.1 µM],7.7%,56.7*,10.8%
CCOc1ccc(CN2CCN(C(=O)c3ccccc3)CC2)cc1,0.3,?,?,-1.5%,-12.7,11.2µM*
COc1ccccc1C1CC(=O)Oc2cc(C)c(Cl)cc21 (configuration not stated),-6.6,-6.4%,/,/,i,11.8%
CCN(CC)c1ncnc2c1ncn2[C@@H]1O[C@H](COP(=O)(O)OP(=O)(O)C(Br)(Br)P(=O)(O)O)[C@@H](O)[C@H]1O,/,/,?,-12.6%,/,/
CCOC(=O)N1CCc2c(sc(NCc3sccc3C)c2C(=O)Nc2ccc(OC)cc2OC)C1,/,31.6µM*,/,?,/,/
O=C(N/N=C/c1ccc(N2CCCCC2)o1)c1ccccc1,37.1*,-13.0%,?,12.1%,75.5*,-6.1%
C/C(=C\C(=O)c1ccccc1)NNc1nc2ccccc2s1,43.5*,18.4%,-1.2%[46.1 µM],22.8%,110.2*,-0.4%
COC(=O)c1cc(NC(=O)/C=C/c2ccccc2)ccc1O,47.9*,/,/,/,120.9*,/
CCC(C)NC(=O)c1cc2cc3ccc(OC)cc3nc2o1 (configuration not stated),29.9*,32.0%,?,-5.2%,38.7*,?
O=C1c2ccccc2S(=O)(=O)N1CCCN1C(=O)c2ccccc2S1(=O)=O,/,-6.4%,-14.5%,18.6%,/,11.0%
CCOc1ccccc1C(=O)NCc1nc2cccnc2n1Cc1ccc(C)cc1,/,-13.4%,/,-4.0%[46.1 µM],/,/
COc1cccc(CN(C)CC(=O)Nc2cc(S(=O)(=O)N3CCCC3)ccc2Cl)c1OC,/,?,?,?,/,2.82µM*
CCNc1nc(NCC)nc(SCCOc2ccc(C)cc2)n1,-3.9,?,15.8µM*,?,-13.2,?
SMILES,Cycloheximide cs,FMDV inh,MARV entry inh,Lassa entry inh,Shiga inhibitor,HCV inh
Cc1cccc(C(=O)Nc2sc(-c3ccccc3)cc2C(=O)O)c1,46.1*,41.0%,/,/,127.4*,13.5%
COc1ccc(N=Cc2c(O)[nH]c3ccccc23)cc1,37.0*,41.4%,?,?,39.8*,?
Cc1ccc(CNC(=O)C2CC3Cn4c(nc5cc(C)c(C)cc54)C3N2C)o1 (configuration not stated),-3.9,-17.0%,/,/,-3.2,26.7%
Cc1ccc(C(=O)Nc2ccc3c(c2)CCC3)cc1S(=O)(=O)N1CCOCC1,33.5*,22.6%,?,12.5%[46.1 µM],98.0*,?
CCN1CCN(c2ccc(S(=O)(=O)N3CCOCC3)cc2NC(=O)CCOc2ccccc2)CC1,-3.3,-18.6%,-26.2%[46.1 µM],14.1%[46.1 µM],-7.7,2.3%
O=C(N/N=C/c1cccc(O)c1)c1ccc2c(c1)OCCO2,9.1,57.3%,/,/,9.3,8.2%
O=C(Nc1ccc(Cl)cc1)N1CCC(c2ccccc2)C1 (configuration not stated),41.8*,-4.4%,?,?,116.3*,?
CC(=O)NNc1nc2ccccc2s1,1.4,7.6%,0.8%,?,9.7,14.7%
CCOc1ccc2nc(NC(=O)CS(=O)(=O)c3ccc(C)cc3)sc2c1,24.8,-5.7%,13.4%,?,20.2,-21.8%
Cc1ccc(SCc2nc(-c3ccncc3)no2)cc1,20.4*,-20.8%,?,-3.6%,66.3*,-11.7%
CC(=O)N1CCN(c2ccc(NC(=O)c3ccc(Br)o3)cc2Cl)CC1,27.6*,18.3%,/,/,27.2,-19.5%
Cc1cccc(N/N=C/c2ccc(O)c(O)c2O)c1,0.4,10.3%,/,/,11.6,14.3%
Cc1onc(-c2ccccc2Cl)c1C(=O)N1CCc2ccccc2C1,-2.3,-18.6%,-22.1%,0.7%,-5.5,-20.2%
O=C1c2[nH]nc(-c3ccccc3O)c2C(c2ccccc2F)N1Cc1ccco1 (configuration not stated),-1.5,-20.6%,-1.1%,5.17µM*,-10.8,?
CC(C)(C)Cc1nc(-c2ccccn2)no1,34.1*,4.8%,34.4%,-8.9%,76.2*,2.5%
COc1cccc(C2=NOC(C(=O)Nc3ccccc3SC)C2)c1 (configuration not stated),7.5,-8.2%,5.5%,13.0%,55.1,?
COc1ccccc1N1CCN(C(=O)C2CCCCN2S(=O)(=O)c2ccc(C)cc2)CC1 (configuration not stated),-1.5,-19.7%,/,/,10.2,-19.8%
O=C(Cn1c(SCCOc2ccccc2Cl)nc2ccccc21)N1CCCCC1,/,-9.2%,?,-26.1%[46.1 µM],/,/
O=C(/C=C/c1c(F)cccc1Cl)c1ccc(F)cc1,34.7*,-16.2%,14.9%,-9.8%,131.9*,9.4%
Cc1ccc(-n2c(C)cc(C(=O)CN3CCOCC3)c2C)cc1,46.2*,42.2%,7.6%[46.1 µM],/,85.0*,-15.3%
CCOc1ccccc1C(=O)NCC(=O)Nc1ncccc1C,/,-26.8%,-11.6%,18.9%,/,12.9%
O=C(CSCc1ccco1)N1CCc2ccccc21,39.5*,42.1%,7.2%[46.1 µM],-25.5%[46.1 µM],105.2*,0.6%
